In PubChem BioAssay (NCATS):
Several values for one entry are separate records, joined by “and”; a condition that tells them apart may be missing. Equal entries are not always repeated. Results filed as inconclusive are left out. Activity calls are given as the source filed them. Calls come from the whole dose curve; as a rule, active = well fitted curve in the direction sought with a large enough effect; inconclusive = small, poorly fitted or top-dose-only effect, or another doubt; inactive = no such curve, though single readings can be large; an effect the other way counts as inactive or inconclusive.

What was measured:
[1] = Viability qHTS for spleen associated tyrosine kinase inhibitor (SYKi) naive MV4-11 cells (AID 1963823); note: nearly all actives have a fitted effect of over 40% in size; note: potency is the fitted concentration of half-maximal effect
Summary of the method: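 Seeding of 500 SYKi-naive MV4-11 cells per well onto pre-dispensed compounds preceded a 72 hr incubation at 37 C. Luminescent CellTiter-Glo signal, read after 10 min at room temperature, reflected viable cells.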

[2] = Viability qHTS for spleen associated tyrosine kinase inhibitor (SYKi) drug resistant MV4-11 cells (AID 1963824); note: nearly all actives have a fitted effect of over 35% in size; note: potency is the fitted concentration of half-maximal effect
Summary of the method: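 CellTiter-Glo luminescence, read 10 min after reagent addition, reports viability after a 72 hr compound exposure. Cells are an MV4-11 line made resistant to SYK inhibition, seeded at 500 per well onto compound-containing plates.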

[3] = Quantitative highthroughput screen to assess conditional lethalithy of NOMO1 cells grown in RPMI1640 with untreated serum (RPMI+s) (AID 1963876); note: nearly all actives have a fitted effect of over 35% in size; note: potency is the fitted concentration of half-maximal effect;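 for Viability: 100% = DMSO wells and 0% = empty wells without cells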
Summary of the method: (§1)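 Each medium arm—HPLM with 10% dialyzed FBS, or RPMI1640 with 5 mM glucose and 10% untreated or dialyzed FBS—was screened against an 11-point, 3-fold compound titration for 48 h at 37 °C, with CellTiter-Glo luminescence as endpoint.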

[4] = Quantitative highthroughput screen to assess conditional lethalithy of NOMO1 cells grown in RPMI1640 with dialyzed fetal bovine serum (RPMI+ds) (AID 1963877);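 note: series mostly up to about 46 µM; 100% = DMSO control wells and 0% = empty wells; nearly all actives have a fitted effect of over 30% in size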
Summary of the method: as §1

[5] = Quantitative highthroughput screen to assess conditional lethalithy of SEM cells grown in Human Plasma-Like Medium with dialyzed fetal bovine serum (HPLM+ds) (AID 1963882); note: nearly all actives have a fitted effect of over 35% in size; note: potency is the fitted concentration of half-maximal effect; for Viability: series mostly up to about 46 µM
Summary of the method: as §1

[6] = Quantitative highthroughput screen to assess conditional lethalithy of SEM cells grown in RPMI1640 with unreated serum (RPMI+s) (AID 1963883); note: nearly all actives have a fitted effect of over 35% in size; note: potency is the fitted concentration of half-maximal effect;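 for Viability: 100% = DMSO wells and 0% = empty wells without cells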
Summary of the method: as §1

[7] = Cellular viability qHTS for adrenocortical cancer (ACC) cell line SW-13 (AID 1963989); details: SW-13 ACC cells viability, CellTiter-Glo, 48 h; activity (max response): active compounds read low; note: nearly all actives have a fitted effect of over 65% in size; note: potency is the fitted concentration of half-maximal effect;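 for activity (max response): cells grown in serum-free medium with ITS supplement; % is set by controls: 0 for no effect and ±100 for the full control effect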
Summary of the method: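 Compound titrations (up to 46 uM final, in DMSO) were applied to SW-13 cells for 48 h at 37C/5% CO2. Reading used CellTiter-Glo after 20 min at room temperature; fitted curves yielded IC50 and efficacy.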

[8] = Cellular viability qHTS for adrenocortical cancer (ACC) cell line NCI-H295R (AID 1963990); note: nearly all actives have a fitted effect of over 60% in size; note: potency is the fitted concentration of half-maximal effect
Summary of the method: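 Readout: CellTiter-Glo luminescence, 20 min RT. Exposure: 48 h, 37C/5% CO2. Cells: NCI-H295R, ITS-DMEM serum-free. Range: up to 46 uM. Analysis: 4PL fit, IC50 plus efficacy.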

[9] = Quantitative highthroughput screen to assess conditional lethalithy of NOMO1 cells grown in Human Plasma-Like Medium with dialyzed fetal bovine serum (HPLM+ds) (AID 1963878)
Summary of the method: as §1

[10] = Quantitative highthroughput screen to assess conditional lethalithy of P12 Ichikawa cells grown in Human Plasma-Like Medium with dialyzed fetal bovine serum (HPLM+ds) (AID 1963879); details: Potency: viability; note: nearly all actives have a fitted effect of over 35% in size; note: potency is the fitted concentration of half-maximal effect; for Viability: series mostly up to about 46 µM
Summary of the method: as §1

[11] = Quantitative highthroughput screen to assess conditional lethalithy of P12 Ichikawa cells grown in RPMI1640 with untreated serum (RPMI+s) (AID 1963881); details: Potency: viability; note: nearly all actives have a fitted effect of over 35% in size; note: potency is the fitted concentration of half-maximal effect;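 for Viability: series mostly up to about 46 µM; 100% = DMSO wells and 0% = empty wells without cells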
Summary of the method: as §1

[12] = Quantitative highthroughput screen to assess conditional lethalithy of P12 Ichikawa cells grown in RPMI1640 with dialyzed fetal bovine serum (RPMI+ds) (AID 1963880); details: Potency: P12-Ichikawa viability; note: nearly all actives have a fitted effect of over 35% in size; note: potency is the fitted concentration of half-maximal effect;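 for Viability: 100% = DMSO wells and 0% = empty wells on each plate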
Summary of the method: as §1

[13] = Quantitative highthroughput screen to assess conditional lethalithy of SEM cells grown in RPMI1640 with dialyzed fetal bovine serum (RPMI+ds) (AID 1963884); note: nearly all actives have a fitted effect of over 35% in size; note: potency is the fitted concentration of half-maximal effect;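 for Viability: series mostly up to about 46 µM; 100% = DMSO control wells and 0% = empty wells without cells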
Summary of the method: as §1

O=P1(NCCCl)OCCCN1CCCl (configuration not stated)
active: Potency [5] 18.7 µM | Potency [6] 14.8 µM
inactive: Potency [1] | Potency [2] | Potency [3] | Potency [4] | activity (max response) [7] 17.4% and 1.23% | Potency [8]

CCc1c(C(=O)C(N)=O)c2c(OCC(=O)O)cccc2n1Cc1ccccc1
inactive: Potency [1] | Potency [2] | Potency [9] | Potency [10] | Potency [11] | Potency [6] | activity (max response) [7] -1.25% | Potency [8]

O=C1CC[C@@]2(O)[C@H]3Cc4ccc(O)c5c4[C@@]2(CCN3CC2CC2)[C@H]1O5
active: Potency [3] 7.43 µM
inactive: Potency [1] | Potency [2] | Potency [10] | Potency [12] | Potency [5] | Potency [6] | Potency [13] | activity (max response) [7] 9.15% and -5.08% | Potency [8]

CCC1(c2ccc(N)cc2)CCC(=O)NC1=O (configuration not stated)
inactive: Potency [1] | Potency [2] | Potency [3] | Potency [10] | Potency [12] | Potency [11] | Potency [5] | Potency [6] | activity (max response) [7] -1.13% and 5.11% | Potency [8]

O=C(Nc1ccncc1)C(=O)c1cn(Cc2ccc(Cl)cc2)c2ccccc12
active: Potency [1] 0.132 µM | Potency [2] 0.166 µM | Potency [3] 0.132 µM | Potency [6] 0.0526 µM | Potency [7] 0.126 µM | Potency [8] 126 nM

O=C(N[C@H]1CN2CCC1CC2)c1ccc(Cl)cc1
inactive: Potency [1] | Potency [2] | Potency [3] | Potency [10] | Potency [11] | Potency [5] | activity (max response) [7] 3.8% | Potency [8]

Cc1ccc(Cl)c(O)c1
inactive: Potency [1] | Potency [2] | activity (max response) [7] 12.5%

C[C@@H]1C[C@@H]([C@H](O)CC2CC(=O)NC(=O)C2)C(=O)[C@@H](C)C1
active: Potency [1] 376 nM and 417 nM | Potency [2] 841 nM and 590 nM | Potency [5] 0.418 µM | Potency [6] 0.332 µM | Potency [13] 0.59 µM | Potency [7] 1.84 µM and 1.78 µM | Potency [8] 920 nM and 1 µM

N=c1c2c(-c3ccccc3)c(-c3ccccc3)n(Cc3ccccc3)c2ncn1C1CCC(O)CC1 (configuration not stated)
active: Potency [1] 0.525 µM | Potency [2] 0.372 µM | Potency [12] 16.6 µM

COc1ccc(C(=O)c2c(C)n(CCN3CCOCC3)c3cc(I)ccc23)cc1
active: Potency [1] 13.2 µM | Potency [2] 10.5 µM | Potency [10] 4.18 µM | Potency [12] 8.33 µM | Potency [11] 4.18 µM | Potency [7] 31.6 µM | Potency [8] 20000 nM

Cc1ncsc1CCCl
inactive: Potency [1] | Potency [2] | activity (max response) [7] 10.3%

CC[N+]1(CCOC(=O)C(O)(c2ccccc2)c2ccccc2)CCCCC1
inactive: Potency [1] | Potency [2] | activity (max response) [7] 4.14%

COc1cc(CC(C)N)cc(OC)c1OC (configuration not stated)
inactive: Potency [1] | Potency [2] | activity (max response) [7] -27.2% | Potency [8]

CC1(C)C(=O)N(c2ccc(C#N)c(C(F)(F)F)c2)C(=S)N1Cc1ccc(-c2cn[nH]n2)cc1
active: Potency [1] 16.6 µM | Potency [2] 14.8 µM | Potency [7] 25.1 µM

C=CCN1CC[C@]23CCCC[C@H]2[C@H]1Cc1ccc(O)cc13
inactive: Potency [1] | Potency [2] | activity (max response) [7] -5.85% | Potency [8]

C[C@@]12OC(=O)[C@]1([C@@H](O)[C@@H]1C=CCCC1)NC(=O)[C@@H]2CCCl
active: Potency [1] 0.0209 µM | Potency [2] 0.0235 µM | Potency [7] 0.501 µM | Potency [8] 398 nM

CC1(N2CCC(n3c([C@@H]4CCCNC4)nc4ccccc43)CC2)CCCCCCC1
inactive: Potency [6]
active: Potency [1] 6.51 µM | Potency [2] 9.2 µM and 7.42 µM | Potency [7] 28.2 µM

CC[N+]1(CC)CCC(OC(=O)C(O)(c2ccccc2)c2ccccc2)C1 (configuration not stated)
inactive: Potency [1] | Potency [2] | activity (max response) [7] 5.92%

CN1C(=O)CCS(=O)(=O)C1c1ccc(Cl)cc1 (configuration not stated)
inactive: Potency [1] | Potency [2] | Potency [6] | activity (max response) [7] 1.09% and -1.33% | Potency [8]

CNC(=O)N1N=C(c2ccc(N)cc2)c2cc3c(cc2CC1C)OCO3 (configuration not stated)
active: Potency [1] 1.84 µM | Potency [2] 2.31 µM | Potency [6] 8.33 µM

C=C(C)[C@@H]1CCC(C)=C[C@H]1c1c(O)cc(CCCCC)cc1O
active: Potency [1] 20.9 µM | Potency [2] 16.6 µM | Potency [7] 31.6 µM

O=C1OC(c2ccc(O)c(S(=O)(=O)O)c2)(c2ccc(O)c(S(=O)(=O)O)c2)c2c(Br)c(Br)c(Br)c(Br)c21
inactive: Potency [1] | Potency [2] | activity (max response) [7] 4.14%

CC(C)=C[C@@H]1[C@@H](C(=O)OCc2coc(Cc3ccccc3)c2)C1(C)C
inactive: Potency [1] | Potency [2] | activity (max response) [7] -18.7%

Nc1ccccc1
inactive: Potency [1] | Potency [2] | activity (max response) [7] 7.78% | Potency [8]

COP(=S)(OC)Oc1ccc(Sc2ccc(OP(=S)(OC)OC)cc2)cc1
inactive: Potency [1] | Potency [2] | activity (max response) [7] 9.16%
